# Only some compounds are listed: those with a hit (about 2.4% of all), similar ones and a draw of the others.
# D2 PAM-1: Beta-Arrestin HTS for Positive Allosteric Modulators of the Human D2 Dopamine Receptor: Potentiators | 360,000 tested, 0.23% active | DiscoveRx D2 beta-arrestin cells, luminescence, 90 min; 100% = 57 uM dopamine signal | potentiation, % (concentration not given with the values) | D(2) dopamine receptor (Homo sapiens), P14416; in the data active = potentiation above about 50%; inconclusive = mostly about 30% to 49%
# Target sequence (P14416 whole entry, looked up): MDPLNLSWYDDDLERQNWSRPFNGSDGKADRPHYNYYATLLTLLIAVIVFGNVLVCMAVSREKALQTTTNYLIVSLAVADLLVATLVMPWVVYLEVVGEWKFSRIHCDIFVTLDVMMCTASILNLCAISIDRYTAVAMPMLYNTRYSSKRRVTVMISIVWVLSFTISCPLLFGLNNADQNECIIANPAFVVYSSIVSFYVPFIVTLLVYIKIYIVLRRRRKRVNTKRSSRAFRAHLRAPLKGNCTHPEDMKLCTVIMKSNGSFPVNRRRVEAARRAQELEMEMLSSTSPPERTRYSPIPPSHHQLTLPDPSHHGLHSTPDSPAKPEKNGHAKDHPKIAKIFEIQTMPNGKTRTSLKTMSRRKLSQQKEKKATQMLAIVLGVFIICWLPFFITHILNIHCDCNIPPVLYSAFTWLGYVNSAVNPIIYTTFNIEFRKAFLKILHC
#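 PathHunter D2 cells, attached overnight at 37 deg C, received compound in DMSO plus dopamine at EC20 (50 nM final) for 90 min at 37 deg C. Beta-arrestin recruitment was read as luminescence after 1 h with detection reagent at ambient temperature.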
# D2 ag-1: HTS Assay for Allosteric Agonists of the Human D2 Dopamine Receptor: Primary Screen for Agonists; AID 485358, 2010; D(2) dopamine receptor (Homo sapiens), P14416; activation, % at 2 µM; HEK293 T-REx D2 cells, calcium flux agonist mode; 340,000 tested, 0.53% active;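 active = activation over 3 SD above normal in the single-dose calcium agonist read, cut at about 30% in these data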; note: 0% is about no effect
#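 HEK293 Trex D2 cells, tetracycline-induced, o/n 30 C 5% CO2; no-wash Ca dye, RT 30–90 min; 10-cycle baseline, 23 nl cpd added, kinetic Ca read 180 s; agonist hits = positive Ca response.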
# D2 ag-2: Beta-Arrestin HTS for Positive Allosteric Modulators of the Human D2 Dopamine Receptor: Agonists; D(2) dopamine receptor (Homo sapiens), P14416; DiscoveRx PathHunter D2 beta-arrestin, luminescence, 90 min; 100% = 57 uM dopamine signal; activation, % (no concentration beside the values); 360,000 tested, 0.084% active; AID 624465, 2012; in the data active = activation above about 40%; inconclusive = between about 15% and that limit
#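 Agonist mode: compounds alone added to overnight-plated D2 PathHunter cells for 90 min at 37 C, with 57 uM final dopamine (EC100) defining full response. Beta-arrestin recruitment detected by chemiluminescent reagent, read after 1 h at ambient temperature.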
# D2 PAM-2: HTS Assay for Positive Allosteric Modulators of the Human D2 Dopamine Receptor: Primary Screen for Potentiators | D(2) dopamine receptor (Homo sapiens), P14416 | HEK293 T-REx D2, calcium flux, EC20 dopamine potentiation | potentiation, % at 10 µM | 340,000 tested, 0.34% active;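 active = potentiation over 3 SD above the plate norm, cut at about 30% in these data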; note: 0% is about no effect
#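 Using a no-wash calcium dye in inducible, force-coupled HEK293 Trex cells expressing D2, we tracked fluorescence each second for 180 s after compound, then for 180 s after EC20 dopamine to detect augmented signalling.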
# D2 antag: HTS Assay for Allosteric Antagonists of the Human D2 Dopamine Receptor: Primary Screen for Antagonists. D(2) dopamine receptor (Homo sapiens), P14416. HEK293 TREx D2 cells, calcium flux, dopamine EC80. inhibition, % at 10 µM. 340,000 tested, 2% active; in the data active = inhibition above about 30%; inactive = below that, where a call was filed; note: 0% is about no effect
#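 Antagonism is scored as inhibition of an EC80 dopamine-evoked calcium signal in a force-coupled, tetracycline-inducible HEK293 T-REx D2 line, with compound present 180 s before agonist.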
# The depositor's hits bear a star; ? = inconclusive; · = no result shown.
SMILES,D2 PAM-1,D2 ag-1,D2 ag-2,D2 PAM-2,D2 antag
Cc1ccc(CSCC(=O)Nc2ccccc2C(=O)O)cc1,52.1*,-2.6,5.1,-0.9,-9.4
Cc1onc(C(=O)Nc2sc3c(c2C#N)CCCC3)c1[N+](=O)[O-],-0.7,36.9*,-0.8,-30.8,-2.7
CCOc1cc(CNC(=O)Cn2c(=O)c3cccn3c3ccc(F)cc32)cc(OCC)c1OCC,·,-1.0,·,-1.6,·
O=C(Cc1ccc(Cl)cc1)Nc1ccc(Br)cc1,-26.0,-0.4,1.2,-21.9,43.9*
CC(C)C(=O)Nc1nnc(S(=O)(=O)N2CCCCCC2)s1,-5.9,0.8,-5.4,-0.3,-0.5
CCCNC(=O)COC(=O)/C=C/c1ccc(C)o1,-6.1,2.2,-2.6,-3.0,30.3*
CCc1ccc(CNc2ccc(N3CCN(C(C)=O)CC3)cc2)cc1,81.5*,0.3,12.2,8.5,-2.2
O=[N+]([O-])c1ccc(/C=N/NC(=S)Nc2ccc(Cl)cc2Cl)s1,-9.9,1.6,-2.6,-6.5,45.4*
CCC(=O)Nc1ccc(C)cc1-c1nc2ccccc2n(CC(=O)Nc2ccccc2Cl)c1=O,·,-1.4,·,-5.7,·
Cc1ccc(-n2c(C)cc(C(=O)C(=O)Nc3ccccc3)c2C)c(C)c1,·,0.0,·,-2.1,·
CCOc1ccc(NC(=O)Cn2cc(C(=O)c3ccc(F)cc3)c(=O)c3cc4c(cc32)OCCO4)cc1,·,1.3,·,0.0,·
O=C(C1CCC(Cn2c(=O)c3sccc3n(Cc3ccc(F)cc3)c2=O)CC1)N1CCOCC1 (stereo not given),·,0.6,·,-3.7,·
N/C(=N\OC(=O)c1ccc(Br)cc1)c1ccccc1,13.3,-0.1,6.1,2.3,-6.2
CC1CCN(CC(=O)NC2CCCCC2)CC1,-3.1,33.6*,0.9,-13.3,16.3
COC(=O)c1cccc(NC(=O)C2CCN(S(=O)(=O)Cc3ccccc3)CC2)c1C,·,-0.3,·,-5.8,·
O=C(Nc1cccc(-c2cscn2)c1)C1CCN(Cc2ccc(CO)o2)CC1,-17.8,1.3,-2.4,-18.5,-1.8
COc1ccc(OC)c(-c2nn(-c3ccccc3)cc2C(=O)NCC(c2ccco2)N2CCCC2)c1 (stereo not given),-35.4,0.2,-3.3,-20.3,36.5*
O=C(O)c1cccc(-c2ccc(/C=N/Nc3ccc([N+](=O)[O-])cc3)o2)c1,-9.0,35.7*,-5.1,-2.1,3.2
Cc1ccc(NC(=O)C2CCN(c3nc(-c4ccc(C(C)C)cc4)no3)CC2)c(Cl)c1,·,1.0,·,-6.6,·
CCOC(=O)C1CCN(CCC(=O)Nc2ccc(Cl)cc2)CC1,-41.4,3.2,3.4,-30.1,18.0
CN(C)CCCN1c2ccccc2CCc2ccccc21,-38.3,-2.1,-6.7,-29.1,60.4*
O=C(CC1NCCNC1=O)Nc1ccc(F)c(Cl)c1 (stereo not given),·,-0.8,·,-11.5,·
CN1CCN(C(=O)C2CCN(c3ncnc4c3nc3n4CCCCC3)CC2)CC1,-7.7,0.1,-1.4,7.0,-1.6
O=C(NCCS(=O)(=O)N1CCN(c2ccc(F)cc2)CC1)c1ccco1,-7.4,0.1,-4.0,-12.7,33.1*
Cn1c(CN2CCCC2)nc2cc(NS(=O)(=O)c3ccc(Cl)cc3)ccc21,-47.4,2.9,-2.9,-16.7,68.6*
CC(NC(=O)COC(=O)CCc1ccccc1)c1ccccc1 (stereo not given),-8.9,-0.8,-1.7,-24.7,34.8*
Cc1cc(NC(=O)CS(=O)(=O)c2ccc(F)cc2)no1,-19.2,-0.6,-3.4,6.7,-10.4
CC(C)CCN1CCN(Cc2cccc(C(F)(F)F)c2)CC1CCO (stereo not given),-17.2,-2.3,1.2,-32.7,76.4*
COc1cc(O)c(C(CCN2CCN(c3ccccc3)CC2)c2ccc(N(C)C)cc2)c(OC)c1 (stereo not given),-24.2,0.7,-0.6,-16.5,32.1*
CCc1ccc(NC(=O)Cn2c(=O)n(Cc3ccc(C)cc3)c(=O)c3cccnc32)cc1,·,0.1,·,-3.0,·
